This is a sample that favours compounds with a hit; in the whole collection about 3% have one here.
CHT inh – inhibitors of human choline transporter CHT; Q9GZV3; CHT-expressing cells, membrane potential dye, choline response; stronger effect = lower value; B-score at 10 µM; 310,000 compounds, 0.86% hits; AID 488975;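 active means B-score over 3 SD under the library average, and starting fluorescence ratio not unusually high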;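 further: choline stimulus applied at its EC90 after an EC20 pre-addition; B-score computed on integrated fluorescence ratio after choline addition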
Target sequence (Q9GZV3 whole entry, looked up): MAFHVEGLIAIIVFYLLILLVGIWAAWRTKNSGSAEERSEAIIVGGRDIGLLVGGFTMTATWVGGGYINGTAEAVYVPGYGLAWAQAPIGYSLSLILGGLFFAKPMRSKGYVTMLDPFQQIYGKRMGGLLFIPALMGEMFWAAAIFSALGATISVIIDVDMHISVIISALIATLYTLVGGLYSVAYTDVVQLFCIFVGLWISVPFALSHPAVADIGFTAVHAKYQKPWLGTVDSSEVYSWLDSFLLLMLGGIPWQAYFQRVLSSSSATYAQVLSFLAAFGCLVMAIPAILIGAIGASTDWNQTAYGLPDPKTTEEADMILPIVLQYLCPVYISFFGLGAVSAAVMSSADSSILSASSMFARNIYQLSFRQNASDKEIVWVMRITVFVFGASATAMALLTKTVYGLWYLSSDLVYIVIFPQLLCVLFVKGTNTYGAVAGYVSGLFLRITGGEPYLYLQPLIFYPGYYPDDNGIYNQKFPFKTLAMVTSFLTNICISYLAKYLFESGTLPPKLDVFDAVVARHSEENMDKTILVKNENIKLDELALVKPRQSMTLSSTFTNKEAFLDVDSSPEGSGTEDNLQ
NALP1 yeast inh – blocks the NALP1 inflammasome reconstituted in yeast. 280,000 compounds, 0.61% hits. S. cerevisiae NALP1/ASC/caspase-1 growth, X-gal OD620, 72 h. inhibition, % at 10 µM. AID 2071; in the data active means inhibition mostly above about 24%, no sharp cut-off; inactive means mostly below about 32%
Bfl-1 A1 inh – inhibitors of the anti-apoptotic protein A1, read as caspase activation | caspase activation, % (test concentration not listed) | 330,000 compounds, 0.066% hits | MEF A1-2A-BIM cells, Caspase-Glo 3/7 luminescence, 3 h; percent of clofoctol response, vehicle zero;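 active means over half of replicate activation scores above 10%, or exactly half above 10 with the replicate mean above 10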
NALP3 yeast inh – inhibitors of NALP3 inflammasome in yeast. 330,000 compounds, 0.39% hits. AID 2825. inhibition, % at 10 µM. Yeast reconstituted NLRP3/ASC/caspase-1, beta-gal luminescence, 24 h;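 active means inhibition of 50% or more; inactive means inhibition below 50%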
CHT PAM – allosterically activates the human high affinity choline transporter; Q9GZV3; CHT-expressing cells, membrane potential dye, choline EC20; stronger effect = higher value; LV-AA mutant CHT in HEK293 cells; B-score at 10 µM; 310,000 compounds, 0.49% hits; AID 488977;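 active means initial fluorescence not abnormally high and integrated response B-score, plate-corrected, over 3 SD above library mean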
SUMO Mot1 rescue – SUMOylation pathway inhibition by Mot1-301 growth rescue; S. cerevisiae Mot1-301 growth rescue, ATP luminescence, 38.5C; percent above DMSO median, 100 means doubled; growth rescue, % at 18.8 µM; 320,000 compounds, 1% hits;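 active means every valid replicate shows activation above 250% relative to neutral control wells; inactive means the rest, any valid replicate at or below 250%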
Mot1 SUMO dose – SUMO pathway inhibitors in yeast Mot1-301 growth; shares compounds with SUMO Mot1 rescue; S. cerevisiae Mot1-301 galactose growth, ATP luminescence, 24 h; -100 = growth of slx-deleted rescue strain; growth activity, percent, % at 42 µM; 2,300 tested, under 10 active; AID 493004;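 active means Signal drops as the depositor expects, and the fitted half-maximal dose is no more than ten times the top valid tested dose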;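 further: more negative values mean stronger growth rescue toward the control strain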
NALP3 yeast conf – confirmation of NALP3 inhibitors in yeast | shares compounds with NALP3 yeast inh | yeast expressing human NALP3, luminescence | 1,300 compounds, 81% hits | inhibition, % at 10 µM; in the data active means inhibition above about 48%
Casp1-ASC yeast – counter-screen for NALP3 inhibitors: yeast caspase-1-ASC. AID 488784. shares compounds with NALP3 yeast inh. yeast expressing Caspase-1-ASC, luminescence counter screen. inhibition, % at 10 µM. 1,000 compounds, 66% hits
NALP3 yeast rt – confirmation retest of NALP3 inhibitors in yeast; shares compounds with NALP3 yeast inh; yeast expressing human NALP3, luminescence read-out; inhibition, % at 10 µM; 1,000 compounds, 53% hits; AID 488794
CHT block conf – human CHT inhibition, confirmatory screen. CHT activity remaining % of control (stronger effect = lower value), % at 10 µM. 2,400 compounds, 70% hits. CHT-expressing cells, choline membrane potential dye; LV-to-AA substituted CHT, HEK293 cells. AID 493221. shares compounds with CHT inh;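 active means choline transporter activity left, mean of duplicates at 10 µM, below buffer-only control mean minus 3 SD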;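 further: depolarization triggered by choline at its EC90 following an EC20 pre-addition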
HEK293 MPD ctr – CHT inhibitor counter-screen hit in parental HEK293 cells. shares compounds with CHT inh. membrane potential dye, choline response; active = decrease or increase beyond buffer ±3SD. membrane potential ratio readout (active if shifted either direction beyond buffer ±3SD; no single direction) at 10 µM. 2,400 compounds, 4% hits. AID 493222;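 further: parental cells lack the transporter so any hit is non-specific; ratio is peak minus trough fluorescence over baseline after EC90 choline challenge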
Each line names hits and unclear results; the compound was inactive in the other large screens (follow-up assays come after a bar, where shown). Unless noted, no stated cut-off is given here; in the data, active means inhibition above about 50%; inactive means the rest.

CCC1CCCCN1C(=O)c1ccc(OC2CCN(C(=O)CCOC)CC2)cc1 (centres undefined)	none
Cc1nnsc1C(=O)NC1CCCc2c1cnn2-c1ccc(C(C)(C)C)cc1 (centres undefined)	none
CCOC(=O)C1=Nc2ccccc2C1=[N+]=[N-]	NALP1 yeast inh 75, NALP3 yeast inh 82, SUMO Mot1 rescue 366 | Mot1 SUMO dose inactive | NALP3 yeast conf 89 | Casp1-ASC yeast 97 | NALP3 yeast rt 87
COc1ccccc1C(c1c(O)nc(SC)[nH]c1=O)c1c(O)nc(SC)[nH]c1=O	none (no result: NALP1 yeast inh) | CHT block conf inactive | HEK293 MPD ctr inactive
Cc1nc(SCC(=O)O)n[nH]1	SUMO Mot1 rescue active | Mot1 SUMO dose inactive
CCn1cnc2sc(-c3ccccc3)cc2c1=O	NALP3 yeast inh 63, SUMO Mot1 rescue 412 | Mot1 SUMO dose inactive | NALP3 yeast conf 56 | Casp1-ASC yeast 66 | NALP3 yeast rt 56
CCOc1ccc2c(c1)C(=O)c1cc(OCC(=O)O)ccc1-2	none
CC1CCN(CCNC(=O)C2CCCN(S(=O)(=O)c3cccc4nsnc34)C2)CC1 (centres undefined)	CHT inh -8.1, SUMO Mot1 rescue 454 | Mot1 SUMO dose inactive | CHT block conf 18% | HEK293 MPD ctr inactive
CCOc1ccccc1CNCCNC(=O)c1nonc1N	none (no result: NALP1 yeast inh)
Cc1ccc(S(=O)(=O)NCc2ccc(C(=O)NC3CCCCC3)cc2)cc1	none
O=C(CCN1C(=O)/C(=C\c2ccccc2F)SC1=S)N1CCCCC1	none
Cc1ccc(NC(=O)CN(C)C(=O)c2cc(S(=O)(=O)N(C)C)ccc2N2CCCC2)cc1	none (no result: NALP1 yeast inh)
Cc1ccc2c(c1)C(=O)N1[C@H]3c4ccccc4OC[C@@H]3[C@H](c3ccccc3)[C@]1(C)C(=O)N2	NALP3 yeast inh 70, SUMO Mot1 rescue active (no result: CHT inh, NALP1 yeast inh, CHT PAM) | Mot1 SUMO dose inactive | NALP3 yeast conf 83 | Casp1-ASC yeast 84 | NALP3 yeast rt 73
CC1=CC(=O)C(C(C)C)=C/C1=N/OS(=O)(=O)c1ccccc1	CHT inh -9.6, Bfl-1 A1 inh 27, SUMO Mot1 rescue 390 | Mot1 SUMO dose inactive | CHT block conf 64% | HEK293 MPD ctr inactive
Cc1c(C(=O)Nc2cccc(F)c2)cnn1-c1ccccc1	NALP3 yeast inh 55, SUMO Mot1 rescue 805 | Mot1 SUMO dose inactive | NALP3 yeast conf 72 | Casp1-ASC yeast 71 | NALP3 yeast rt 64
CCN1C(=O)/C(=C/C=C2/SCCN2C)SC1=S	none | NALP3 yeast conf inactive
O=C(NCC1CCCO1)C(=O)NCC1CCCN1S(=O)(=O)c1ccccc1 (centres undefined)	none (no result: NALP1 yeast inh)
CC(NC(=O)CCc1nnc(-c2ccc(-c3ccccc3)cc2)o1)c1nc2ccccc2[nH]1 (centres undefined)	SUMO Mot1 rescue 452 | Mot1 SUMO dose inactive
C[C@@]12C(=O)Nc3ccc(Br)cc3C(=O)N1[C@H]1c3ccccc3OC[C@@H]1[C@@H]2c1ccccc1	NALP3 yeast inh 88, SUMO Mot1 rescue active (no result: CHT inh, NALP1 yeast inh, CHT PAM) | Mot1 SUMO dose inactive | NALP3 yeast conf 89 | Casp1-ASC yeast 90 | NALP3 yeast rt 74
CC1CCN(CCCCOc2ccc(C(C)(C)C)cc2)CC1	none
CC(C)C(=O)N1CCN(c2ccccc2NC(=O)c2ccco2)CC1	none
O=C(CN1C(=O)NC2(CCCc3ccccc32)C1=O)NCC(F)(F)F (centres undefined)	none
CN(CC(=O)Nc1ccc(N2CCOCC2)cc1)C(=O)CCNC(=O)c1ccc(Br)cc1	none (no result: NALP1 yeast inh)
CCN(CCS(=O)(=O)c1ccc(Cl)cc1)Cc1nc2ccccc2c(=O)[nH]1	none (no result: CHT inh, NALP1 yeast inh, CHT PAM)
COc1ccc(CNC(=O)Cn2nc([N+](=O)[O-])c(Br)c2C)cc1OC	none
CCOc1ccccc1C(=O)NCc1ccc2c(c1)OCO2	SUMO Mot1 rescue 878.8 | Mot1 SUMO dose inactive
O=C(OCc1ccccc1)c1cccc(-c2nnn(Cc3ccccc3)n2)c1	SUMO Mot1 rescue 390.8 | Mot1 SUMO dose inactive
CCCC(=O)Oc1c(S(=O)(=O)c2ccc(C)cc2)c(C)nn1C(C)(C)C	SUMO Mot1 rescue 635 | Mot1 SUMO dose inactive
COCCN(C(=O)C1CC1)c1nnc(-c2ccc(C)cc2)s1	SUMO Mot1 rescue 731 | Mot1 SUMO dose inactive
O=S(=O)(c1ccccc1)N1CCN(c2nc3ccccc3s2)CC1	SUMO Mot1 rescue 453 | Mot1 SUMO dose inactive
CC1CC(C)CN(C(=O)C(C)N2CCN(S(=O)(=O)c3ccc(Br)s3)CC2)C1 (centres undefined)	none (no result: CHT inh, NALP1 yeast inh, CHT PAM)
CCOc1ccccc1NC(=O)CSc1nnc(NC(=O)c2ccco2)s1	none
COc1ccc2c(c1)[C@H]1[C@H](CO2)[C@H](c2ccccc2)[C@]2(C)C(=O)Nc3ccc(C)cc3C(=O)N12	SUMO Mot1 rescue 598 (no result: CHT inh, NALP1 yeast inh, CHT PAM) | Mot1 SUMO dose inactive
COCCn1c(N)c(N(Cc2ccccc2)C(=O)CN2C(=O)NC(C)(c3ccccc3)C2=O)c(=O)[nH]c1=O (centres undefined)	SUMO Mot1 rescue 531 | Mot1 SUMO dose inactive
O=C(CC1S/C(=N/N=C2CCCCCC2)NC1=O)Nc1ccc(Br)cc1F (centres undefined)	none
CCCNC(=O)Cn1nc(C)n2c(cc3cc(F)ccc32)c1=O	SUMO Mot1 rescue active | Mot1 SUMO dose inactive
Cc1c(NS(=O)(=O)c2ccc3c(c2)OCCO3)cccc1-c1nc2cccnc2s1	none
CCCCOc1cccc(C(=O)Nc2ccccc2N2CCCC2)c1	none
CN(c1ccc(OCC(=O)NCCc2ccccc2)cc1)S(=O)(=O)c1ccc(Cl)cc1	none (no result: NALP1 yeast inh)
CCn1ncc([C@@H]2C[C@H]3CN(Cc4cccc(Cl)c4)C(=O)[C@]34CCCN24)c1C	none
COc1ccc(C2=NS(=O)(=O)N(C)C(C(=O)N3CCC(C)CC3)=C2)cc1	none
c1ccc2cc(C3CCCCC3)ncc2c1	SUMO Mot1 rescue 738 (no result: CHT inh, NALP1 yeast inh, CHT PAM) | Mot1 SUMO dose inactive

From PubChem
